These results are taken from PubChem BioAssay (EPA / NIEHS).

Molecules are shown by their SMILES. Records with an inconclusive call do not appear. Calls of active or inactive are those of the source. Rule for the calls, unless noted: active = hit-call score of the fitted dose curve at least 0.9, where 1 is the maximum; inactive = score below 0.9.

The nature of assay [1]: CCTE_Harrill_HTTr_Viability_MCF7: CCTE's 6-hour Cell Viability Assessment for the High-Throughput Transcriptomics (HTTr) Platform, in MCF-7 cells cultured in DMEM + 10% fetal bovine serum, Harrill Lab (AID 2284010). Put shortly:
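Eight-point concentration series, six-hour exposure. Propidium iodide exclusion imaged to assess membrane integrity as a cytotoxicity readout; bidirectional fitting was done with DMSO as negative control and activity baseline.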

A short description of assay [2]: CCTE_Harrill_HTTr_Apoptosis_MCF7: CCTE's 6-hour Apoptosis Assessment for the High-Throughput Transcriptomics (HTTr) Platform, in MCF-7 cells cultured in DMEM + 10% fetal bovine serum, Harrill Lab (AID 2284011). Put shortly: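 Apoptosis in MCF-7 cells grown in DMEM with 10% fetal bovine serum was scored after a six hour exposure by high content imaging of caspase-3/7 activation (CellEvent Caspase 3/7 Green), with DMSO serving as negative control and baseline.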

Assay [3] can be described thus: CCTE_Shafer_MEA_acute_firing_rate_mean: CCTE's Neural Acute Assay for Mean Firing Rate, Shafer Lab (AID 2284009).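 Note: analyzed for loss of signal so actives lower firing rate relative to DMSO.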 The method in brief: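 Spontaneous spiking of primary rat cortical networks, DIV 13/15, 37 C. Compound 0.03-40 uM, n ≥3 wells; 40 min baseline vs 40 min treated. Endpoint fitted in loss-of-signal direction against DMSO.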
The nature of assay [4]: CCTE_Harrill_HTTr_CellCount_MCF7: CCTE's Cell Proliferation Assessment for the High-Throughput Transcriptomics (HTTr) Platform, Harrill Lab (AID 2284012; active = hit-call score of the fitted dose curve at least 0.9, where 1 is the maximum;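 note: intended direction is loss of nuclei count meaning fewer cells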). Put shortly: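 For this full-screen endpoint, MCF-7 cultures received eight compound dilutions for six hours. Well nuclei counts from Hoechst imaging were analyzed relative to DMSO.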
Assay [5] is described as follows: CCTE_Shafer_MEA_acute_burst_number: CCTE's Neural Acute Assay for Single-Electrode Bursts, Shafer Lab (AID 2284013). Put shortly: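 Burst totals were derived with adaptive spike detection (8x rms threshold) on filtered signals from rat cortical cultures; change relative to pre-treatment baseline after 40-min compound exposure (0.03-40 uM) was fitted in the negative direction against DMSO.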

Assay [6] can be described thus: CCTE_Shafer_MEA_acute_burst_duration_mean: CCTE's Neural Acute Assay for Mean Burst Duration, Shafer Lab (AID 2284014).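 Note: hits are decreases in mean burst duration relative to DMSO controls.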 Put shortly:
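Acute exposure of mature rat cortical networks (DIV 13 or 15) grown on microelectrode arrays to 0.03-40 uM compound. Mean burst duration compared with the 40-min pre-dose baseline over a 40-min post-dose recording at 37 C.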

The nature of assay [7]: CCTE_Shafer_MEA_acute_per_burst_spike_number_mean: CCTE's Neural Acute Assay for Average Number of Spikes Per Burst, Shafer Lab (AID 2284015).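 Note: hits are decreases in mean spikes per burst versus baseline.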 The method in brief: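 Rat primary cortical neurons on 48-well MEAs (DIV 13 or 15) were treated with 0.03-40 uM compound at 37 C. Mean spikes per burst over 40 min were recorded before and after exposure and expressed as percent change from baseline, relative to DMSO.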

Assay [8] in a line: CCTE_Shafer_MEA_acute_interburst_interval_mean: CCTE's Neural Acute Assay for Mean Interburst Interval, Shafer Lab (AID 2284016).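 Note: percent change of mean interburst interval versus each well's own pre-dose baseline; curves fitted for decrease in interburst interval relative to DMSO.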 The method in brief:
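Rat primary cortical neurons on 48-well MEAs at DIV 13 or 15 were exposed acutely to 0.03-40 uM. Spikes detected at 8x rms noise, 37 C. Mean interburst interval from 40 min recordings expressed as percent change from 40 min pre-treatment baseline.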

Assay [9] in a line: CCTE_Shafer_MEA_acute_burst_percentage_mean: CCTE's Neural Acute Assay for Percentage of Spikes in a Burst, Shafer Lab (AID 2284017).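 For AC50: curve fitted for loss of signal so potency reflects decreased burst percentage.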 Put shortly:
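Primary rat cortical neurons on 48-well MEA plates, treated on DIV 13 or 15 at 0.03-40 uM. Spikes detected at 8x rms noise at 37C; percent change from 40-min baseline to 40-min post-dose recording, fitted versus DMSO.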

A short description of assay [10]: CCTE_Shafer_MEA_acute_burst_percentage_std: CCTE's Neural Acute Assay for Standard Deviation of Burst Percentage, Shafer Lab (AID 2284018).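 Note: fitted in the negative direction so actives lower burst percentage SD.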 Put shortly: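 Primary rat cortical neurons on 16-electrode MEA wells were recorded 40 min at baseline (DIV 13 or 15), then 40 min after compound (0.03-40 uM), at 37 C. Well value is SD across electrodes of spikes-in-bursts/total spikes; endpoint is percent change, DMSO-referenced.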

The nature of assay [11]: CCTE_Shafer_MEA_acute_per_network_burst_spike_number_mean: CCTE's Neural Acute Assay for Average Number of Spikes in a Network Burst, Shafer Lab (AID 2284019).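 For AC50: curve fitted for loss of signal so actives reduce spikes per network burst.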 The method in brief:
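Acute exposure of rat primary cortical networks (DIV 13/15) on MEAs; adaptive spike detection at 8x rms noise, 37 C. Percent change in spikes per network burst after 40 min with compound (0.03-40 uM), negative direction vs DMSO.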

Assay [12] in a line: CCTE_Shafer_MEA_acute_per_network_burst_spike_number_std: CCTE's Neural Acute Assay for Standard Deviation of Number of Spikes in a Network Burst, Shafer Lab (AID 2284020).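 Note: fitted for decrease in spike-number SD versus DMSO so actives lower it.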 Put shortly:
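Acute MEA exposure, rat cortical neurons, 0.03-40 uM. Per-well % change versus own baseline; DMSO as negative control.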

Assay [13] in a line: CCTE_Shafer_MEA_acute_per_network_burst_electrodes_number_mean: CCTE's Neural Acute Assay for Mean Number of Electrodes in a Network Burst, Shafer Lab (AID 2284021).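 Note: curves fitted for decreases only so hits reduce electrodes per burst.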 The method in brief: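 Percent change from baseline in average electrode count per network burst, rat cortical cultures on 48-well MEAs; 40-min recordings each side of exposure, DIV 13 or 15; threshold 8x rms noise; DMSO as negative control.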

Assay [14] in a line: CCTE_Shafer_MEA_acute_network_burst_percentage: CCTE's Neural Acute Assay for Percentage of Network Bursts, Shafer Lab (AID 2284022).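 Note: curves fitted for loss so actives lower network burst percentage.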 The method in brief:
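On DIV 13 or 15, at least three wells of rat cortical neurons per compound are dosed at 0.03-40 uM. Spontaneous firing is detected at 8x rms noise for 40 min before and after dosing at 37 C. The percent change in network-burst spike share is reported.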

The nature of assay [15]: CCTE_Shafer_MEA_acute_cross_correlation_area: CCTE's Neural Acute Assay for Area of Cross Correlation, Shafer Lab (AID 2284024).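 Note: area under pooled inter-electrode spike cross-correlation near zero lag as percent change from own baseline; curves fitted for loss of cross-correlation area so actives lower synchrony.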 Put shortly: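 Extracellular recordings from cultured rat cortical neurons measure network synchrony as cross-correlation area; each well's post-compound value (0.03-40 uM, 40 min) is compared with its own 40 min baseline to give percent change.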

Assay [16] in a line: CCTE_Shafer_MEA_acute_cross_correlation_HWHM: CCTE's Neural Acute Assay for Cross Correlation at Half Width at Half Maximum, Shafer Lab (AID 2284026).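 Note: spontaneous network firing of rat primary cortical neurons on multiwell microelectrode arrays; percent change per well from pre-dose baseline in spike cross-correlogram half width; hits are a decrease in cross-correlogram half width relative to DMSO.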 Put shortly:
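Percent change in cross-correlogram half width at half maximum, narrower meaning more synchrony, was derived per well from paired 40-min recordings before and during exposure to 0.03-40 uM compound in rat cortical cultures at 37 C.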

Assay [17] can be described thus: CCTE_Shafer_MEA_acute_synchrony_index: CCTE's Neural Acute Assay for Synchrony, Shafer Lab (AID 2284027).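 Note: network synchrony index of spontaneous spiking in primary rat cortical neurons on MEAs; fitted for loss of signal so actives lower synchrony relative to DMSO.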 The method in brief: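 Acute exposure of rat primary cortical neurons (DIV 13 or 15) at 0.03-40 uM. Synchrony index, 40 min before vs after, as % change relative to DMSO control.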

`O=C(O)c1cccc(C(=O)O)c1`: the result in assay [1] and in [2] was inactive.
As usually defined, the AC50 is the midpoint of the concentration-response curve, whichever way the signal moves. With `Cc1ncc([C@@H](CCCCCCc2ccc3c(n2)NCCC3)CC(=O)O)cn1`, the result in [3], in [5], in assay [6], in [7], in [8] and in [9] was inactive. Further, the result in [10], in [11], in assay [12], in assay [13], in [14] and in [15] was inactive. In addition, the result in assay [16] and in assay [17] was inactive. Moreover, the AC50 in assay [1] was 0.0626 µM (active); in [2] it was 1.6 µM (active); in assay [4], 0.321 µM (active).
As to `CCCCCCCC/C=C\CCCCCCCC(=O)OC[C@@H](O)[C@H]1OC[C@H](O)[C@H]1O`, the outcome in [3], in assay [1], in [2], in assay [4], in assay [5] and in assay [6] was inactive. Moreover, the outcome in assay [7], in assay [8], in [9], in assay [10], in assay [11] and in assay [12] was inactive. The call in [13], in assay [14], in assay [15], in assay [16] and in assay [17] was inactive.
On to `Nc1ccn([C@@H]2O[C@H](CO)[C@@H](O)[C@@H]2O)c(=O)n1`, for which the result in assay [1] and in assay [2] was inactive.
Consider `CCc1ccc(O)c(C(C)(C)C)c1`, for which the AC50 was 0.672 µM (active) in [3]; 1.03 µM (active) in assay [5]; 30 µM (active) in [6]; 30.3 µM (active) in assay [7]; 2.12 µM (active) in assay [9]; 20 µM (active) in assay [10]. Further, the AC50 in [11] is 35.3 µM (active); in assay [13], 35 µM (active). The result in assay [1], in assay [2], in assay [4], in assay [8], in assay [12] and in assay [14] was inactive. In addition, the call in assay [15], in assay [16] and in assay [17] was inactive.
`CC[C@H](C)C(=O)O[C@H]1C[C@H](O)C=C2C=C[C@H](C)[C@H](CC[C@@H](O)C[C@@H](O)CC(=O)O)[C@H]21`: the compound was classed as inactive in [3], in [1], in [2], in assay [5], in assay [6] and in assay [7]. The outcome in assay [8], in assay [9], in assay [10], in assay [11], in [12] and in assay [13] was inactive. Also, the result in [14], in assay [15], in assay [16] and in assay [17] was inactive.
Consider `O=S(=O)(O)c1ccc(N=Nc2c(O)ccc3cc(S(=O)(=O)O)ccc23)cc1`, for which the compound was classed as inactive in [3], in [1], in [2], in assay [4], in [5] and in [6]. Further, the compound was called inactive in [7], in [8], in [9], in assay [10], in assay [11] and in assay [12]. The result in [13], in [14], in [15], in [16] and in assay [17] was inactive.
Consider `CC(C)c1nnc2ccc(-c3ocnc3-c3cc(F)ccc3F)cn12`, for which the result in assay [1] and in [2] was inactive.
Consider `CCCCCCCCCCCCCCO`, for which the result in assay [1] and in assay [2] was inactive.
`CCCCC(CC)C(=O)OCCOCCOCCOC(=O)C(CC)CCCC` (centres undefined): the result in [3], in assay [1], in assay [2], in assay [4], in [5] and in [6] was inactive. Moreover, the call in assay [7], in assay [8], in assay [9], in assay [10], in [11] and in assay [12] was inactive. The compound was classed as inactive in assay [13], in [14], in assay [15], in [16] and in assay [17].
